In PubChem BioAssay:
Active and inactive are the calls of the source. Unless noted, how the calls were made is not given here.

Experiments:
[1] = tested on: XIP peptide (Xip251-270) binding; test: XIP fragment 251-270 binding compounds – biochemical, small-molecule microarray, fluorescence 635/667 nm, 0.1 µg/mL protein, primary screen (AID 1182); conditions: fluorescent protein binding, 635 nm, higher = more signal, called active from +8 up or from −8 down
XIP peptide (Xip251-270) = test: compounds binding XIP fragment 251-270 – biochemical, small-molecule microarray, fluorescence 635/667 nm, 0.5 µg/mL protein, primary screen (AID 1183); conditions: fluorescence 635 nm, higher = more signal
[2] = blood-stage malaria parasite viability loss – strain 3D7, DAPI fluorescence, 100 nL, primary screen (AID 1184);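 further: parasites grown inside human red blood cells in medium with human serum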; conditions: P. falciparum 3D7 growth, 3 d, higher = more signal
[3] = molecular target: Homeobox protein Hox-A13 (Mus musculus) (UniProt Q62424); test: disruptors of Hoxa13 oligonucleotide interaction – biochemical, fluorescence polarization, labeled oligonucleotide, primary screen (AID 1185); conditions: Hoxa13:DNA binding, 15 min, higher = more signal, called active from +8 up or from −8 down
[4] = blockers of DNA damage checkpoint Chk1 activation – imaging, HeLa, hydroxyurea, phospho-Chk1 antibody, percent positive cells, primary screen (AID 1186); conditions: hydroxyurea-induced phospho-Chk1 immunofluorescence imaging, higher = more signal
[5] = blockers of DNA damage checkpoint Chk1 activation – imaging, HeLa, hydroxyurea, phospho-Chk1 nuclear intensity, primary screen (AID 1187); conditions: hydroxyurea-induced phospho-Chk1 immunofluorescence imaging, higher = more signal

Chain of Homeobox protein Hox-A13 (Mus musculus) (Q62424 whole entry, looked up): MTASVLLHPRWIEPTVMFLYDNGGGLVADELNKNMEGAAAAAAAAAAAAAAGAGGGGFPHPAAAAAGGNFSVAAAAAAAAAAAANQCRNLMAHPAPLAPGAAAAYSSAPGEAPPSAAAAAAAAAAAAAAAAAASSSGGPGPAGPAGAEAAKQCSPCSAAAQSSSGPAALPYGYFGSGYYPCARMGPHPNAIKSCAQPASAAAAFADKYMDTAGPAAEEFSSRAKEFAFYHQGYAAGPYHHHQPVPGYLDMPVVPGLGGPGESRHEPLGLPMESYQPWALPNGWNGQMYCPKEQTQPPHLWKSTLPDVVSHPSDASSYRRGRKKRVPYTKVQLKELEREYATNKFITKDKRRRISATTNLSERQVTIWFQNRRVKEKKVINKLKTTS

Compound: C=CCOC(=O)[C@H]1[C@@H]2C(=O)O[C@@H](c3ccccc3)[C@@H](c3ccccc3)N2[C@@H](c2ccc(OCCOC(=O)[C@@H]3C[C@@H]4C(=O)N[C@@H](CCCC[N+](C)(C)C)C(=O)N4[C@@H]3c3ccc(O)cc3)cc2)[C@]12C(=O)Nc1ccc(I)cc12
- composite z-score [1]: 0.557 (inactive)
- composite z-score (XIP peptide (Xip251-270)): 0.765
- z-score [2]: 0.0373
- z-score [3]: 6.46 (inactive)
- z-score [4]: -0.337 (inactive)
- z-score [5]: -0.0674 (inactive)

Compound: CC(C)N1C(=O)C[C@@](C(=O)NCCN2CCOCC2)(c2ccc([N+](=O)[O-])cc2)[C@H]1c1ccc(CO)cc1
- composite z-score [1]: 0.534 (inactive)
- composite z-score (XIP peptide (Xip251-270)): 0.634
- z-score [2]: 0.289
- z-score [3]: -2.52 (inactive)
- z-score [4]: 0.159 (inactive)
- z-score [5]: 0.451 (inactive)

Compound: O=C(NCc1ccc(F)cc1)[C@H]1C[C@H]2C(=O)N3CCC[C@H]3C(=O)N2[C@H]1c1ccc(O)cc1
- composite z-score [1]: -0.0173 (inactive)
- composite z-score (XIP peptide (Xip251-270)): 0.702
- z-score [2]: -1.21
- z-score [3]: 1.55 (inactive)
- z-score [4]: -0.717 (inactive)
- z-score [5]: -0.415 (inactive)

Compound: CN(C)c1ccc(C(O)C2C=CC3C(=O)N(Cc4ccccc4)C(=O)C3N2n2cnnc2)cc1 (stereo unspecified)
- composite z-score [1]: 3 (inactive)
- composite z-score (XIP peptide (Xip251-270)): -0.23
- z-score [2]: 0.736
- z-score [3]: -0.863 (inactive)
- z-score [4]: -1.39 (inactive)
- z-score [5]: -1.58 (inactive)

Compound: CN(C)CCCNC(=O)[C@@]1(C)c2ccccc2C(=O)N(Cc2ccc(OC(F)(F)F)cc2)[C@H]1c1ccc(CO)cc1
- composite z-score [1]: 0.784 (inactive)
- composite z-score (XIP peptide (Xip251-270)): 0.778
- z-score [2]: -1.94
- z-score [3]: -1.98 (inactive)
- z-score [4]: 0.395 (inactive)
- z-score [5]: 0.0436 (inactive)

Compound: CC(C)C(=C=CC[C@H](O)c1ccccc1OCCO)C[C@H](O)COCc1ccccc1
- composite z-score [1]: -0.182 (inactive)
- composite z-score (XIP peptide (Xip251-270)): 0.619
- z-score [2]: -1.78
- z-score [3]: -4.94 (inactive)
- z-score [4]: 0.233 (inactive)
- z-score [5]: -0.371 (inactive)

Compound: COc1ccc(C(=O)Nc2ccc3c(c2)[C@@]2(O[C@H](CCO)[C@@H]([Si](C)(C)c4ccc(OC)cc4)[C@@H]2C)C(=O)N3Cc2ccccc2)cc1
- composite z-score [1]: 0.396 (inactive)
- composite z-score (XIP peptide (Xip251-270)): 0.466
- z-score [2]: -2.89
- z-score [3]: -1.54 (inactive)
- z-score [4]: 0.0691 (inactive)
- z-score [5]: 0.518 (inactive)

Compound: COc1cc(CO)cc(I)c1O[C@H]1C=C(C(=O)NCCO)C[C@@H]2O[C@H]12
- composite z-score [1]: 0.28 (inactive)
- composite z-score (XIP peptide (Xip251-270)): 0.347
- z-score [2]: -1.41
- z-score [3]: -7.29 (inactive)
- z-score [4]: 0.552 (inactive)
- z-score [5]: 0.361 (inactive)

Compound: CC1CC/C=C\[C@H]2OC34C=CCN(C(C)(C)C)C(=O)[C@H]3N(CCCO)C(=O)[C@@H]4C2C(=O)O1 (stereo partly specified)
- composite z-score [1]: 0.453 (inactive)
- composite z-score (XIP peptide (Xip251-270)): 0.774
- z-score [2]: 0.428
- z-score [3]: -3.59 (inactive)
- z-score [4]: 0.0854 (inactive)
- z-score [5]: -0.248 (inactive)

Compound: COc1ccc(C#Cc2ccc3c(c2)[C@]2(C(=O)N3)[C@H](C(=O)O)[C@H]3C(=O)O[C@H](c4ccccc4)[C@H](c4ccccc4)N3[C@@H]2c2ccccc2OCCO)cc1
- composite z-score [1]: 1.89 (inactive)
- composite z-score (XIP peptide (Xip251-270)): 0.833
- z-score [2]: -2.15
- z-score [3]: -3 (inactive)
- z-score [4]: 0.135 (inactive)
- z-score [5]: 0.175 (inactive)

Compound: C=C(CCCC)/C(=C/C[C@H](OC(C)=O)c1cccc(OCCO)c1)c1cnc2ccccc2c1
- composite z-score [1]: -0.0697 (inactive)
- composite z-score (XIP peptide (Xip251-270)): 0.0014
- z-score [2]: -2.57
- z-score [3]: -4.01 (inactive)
- z-score [4]: -0.549 (inactive)
- z-score [5]: -0.761 (inactive)

Compound: COCCCN1C(=O)[C@@]2(c3ccc([N+](=O)[O-])cc3)CC(=O)N(CC34CC5CC(CC(C5)C3)C4)[C@@H]2c2ccc(CO)cc21
- composite z-score [1]: 0.264 (inactive)
- composite z-score (XIP peptide (Xip251-270)): 0.578
- z-score [2]: -0.243
- z-score [3]: -0.113 (inactive)
- z-score [4]: -0.313 (inactive)
- z-score [5]: -0.793 (inactive)

Compound: CCC(CC)C(O)C1C=CC2C(=O)N(c3ccccc3)C(=O)C2N1Nc1ccccc1F (stereo unspecified)
- composite z-score [1]: 0.977 (inactive)
- composite z-score (XIP peptide (Xip251-270)): -0.243
- z-score [2]: -0.0776
- z-score [3]: -3.13 (inactive)
- z-score [4]: -0.121 (inactive)
- z-score [5]: -0.175 (inactive)

Compound: CCN(CC)c1ccc(N2CC=CC34O[C@@H]5C=CCCOC(=O)C5[C@H]3C(=O)N(C(C)CO)[C@@H]4C2=O)cc1 (stereo partly specified)
- composite z-score [1]: 0.587 (inactive)
- composite z-score (XIP peptide (Xip251-270)): 0.77
- z-score [2]: 0.479
- z-score [3]: -6.31 (inactive)
- z-score [4]: 1.74 (inactive)
- z-score [5]: 0.865 (inactive)

Compound: CN(C)C(=O)[C@]1(Cc2ccccc2)N=C(c2ccc(OCCCO)cc2)O[C@@H]1c1ccccc1CN=[N+]=[N-]
- composite z-score [1]: 0.245 (inactive)
- composite z-score (XIP peptide (Xip251-270)): 0.764
- z-score [2]: -2.6
- z-score [3]: -4.47 (inactive)
- z-score [4]: 0.0164 (inactive)
- z-score [5]: 0.304 (inactive)

Compound: C=C(CCCC)/C(=C/C[C@H](OC(=O)c1ccncc1)c1ccc(OCCO)cc1)c1cnc2ccccc2c1
- composite z-score [1]: 1.51 (inactive)
- composite z-score (XIP peptide (Xip251-270)): 0.754
- z-score [2]: -2.94
- z-score [3]: -2.83 (inactive)
- z-score [4]: -0.658 (inactive)
- z-score [5]: -0.869 (inactive)

Compound: COC(=O)[C@@]1(Cc2ccccc2)[C@H]2c3cc(C(=O)N(C)C)n(Cc4ccc(C(F)(F)F)nc4)c3C[C@H]2CN1C(=O)c1ccccc1
- composite z-score [1]: 0.119 (inactive)
- composite z-score (XIP peptide (Xip251-270)): 0.337
- z-score [2]: -1.24
- z-score [3]: -3.46 (inactive)
- z-score [4]: 0.296 (inactive)
- z-score [5]: 0.0603 (inactive)

Compound: COc1cc(C(O)C2C=CC3C(=O)N(c4ccccc4)C(=O)C3N2Nc2ccccc2F)cc(OC)c1OC (stereo unspecified)
- composite z-score [1]: 0.283 (inactive)
- composite z-score (XIP peptide (Xip251-270)): 0.737
- z-score [2]: -0.267
- z-score [3]: -4.84 (inactive)
- z-score [4]: 0.409 (inactive)
- z-score [5]: -0.477 (inactive)

Compound: C=CCNC(=O)[C@H]1[C@@H]2C(=O)O[C@@H](c3ccccc3)[C@@H](c3ccccc3)N2[C@@H](c2ccc(OCCO)cc2)[C@]12C(=O)Nc1ccccc12
- composite z-score [1]: 1.43 (inactive)
- composite z-score (XIP peptide (Xip251-270)): 0.57
- z-score [2]: -0.541
- z-score [3]: -5.26 (inactive)
- z-score [4]: 0.286 (inactive)
- z-score [5]: 0.595 (inactive)

Compound: O=C(NCCN1CCOCC1)[C@@H]1c2ccccc2C(=O)N(Cc2ccc(OC(F)(F)F)cc2)[C@H]1c1ccc(CO)cc1
- composite z-score [1]: 0.441 (inactive)
- composite z-score (XIP peptide (Xip251-270)): -0.103
- z-score [2]: -1.05
- z-score [3]: -4.13 (inactive)
- z-score [4]: 0.0777 (inactive)
- z-score [5]: -0.117 (inactive)

Compound: COC(=O)C(CC#Cc1ccc2c(c1)[C@]1(C(=O)N2)[C@H](c2ccccc2OCCO)N2[C@H](c3ccccc3)[C@H](c3ccccc3)OC(=O)[C@H]2[C@@H]1C(=O)N1CCc2cc(OC)c(OC)cc2C1)C(=O)OC
- composite z-score [1]: -0.19 (inactive)
- composite z-score (XIP peptide (Xip251-270)): 0.621
- z-score [2]: -2.19
- z-score [3]: 3.17 (inactive)
- z-score [4]: -0.0586 (inactive)
- z-score [5]: -0.139 (inactive)

Compound: COCCOC(=O)N1C(=O)[C@@]2(c3cc(C#CCNC(N)=O)ccc31)[C@H](C(=O)Nc1nc3ccccc3s1)[C@H]1C(=O)O[C@H](c3ccccc3)[C@H](c3ccccc3)N1[C@@H]2c1ccccc1OCCO
- composite z-score [1]: 0.278 (inactive)
- composite z-score (XIP peptide (Xip251-270)): 0.634
- z-score [2]: -1.78
- z-score [3]: 2.01 (inactive)
- z-score [4]: -0.339 (inactive)
- z-score [5]: -0.644 (inactive)

Compound: CCCCN1CC=CC23O[C@@H]4/C=C\CCCOC(=O)C4[C@H]2C(=O)N(C(CO)C(C)C)[C@@H]3C1=O (stereo partly specified)
- composite z-score [1]: 1.4 (inactive)
- composite z-score (XIP peptide (Xip251-270)): -0.492
- z-score [2]: 1.18
- z-score [3]: -5.81 (inactive)
- z-score [4]: 0.458 (inactive)
- z-score [5]: 0.188 (inactive)

Compound: C=C(COC)C(=O)CC[C@H](OC(=O)c1cccnc1)c1ccc(OCCO)cc1
- composite z-score [1]: 1.08 (inactive)
- composite z-score (XIP peptide (Xip251-270)): 0.447
- z-score [2]: -0.711
- z-score [3]: -5.58 (inactive)
- z-score [4]: 0.35 (inactive)
- z-score [5]: 0.343 (inactive)

Compound: COC(=O)[C@@]1(Cc2ccccc2)[C@H]2c3cc(C(=O)N(C)C)n(CCO)c3C[C@H]2CN1C(=O)c1ccccc1
- composite z-score [1]: 1.42 (inactive)
- composite z-score (XIP peptide (Xip251-270)): 0.182
- z-score [2]: 1.1
- z-score [3]: -3.87 (inactive)
- z-score [4]: 0.736 (inactive)
- z-score [5]: 0.491 (inactive)

Compound: CC(C)[Si](C#CCCc1ccccc1)(O[C@H](c1ccccc1)c1cn(Cc2ccccc2)nn1)C(C)C
- composite z-score [1]: -0.0657 (inactive)
- composite z-score (XIP peptide (Xip251-270)): 0.574
- z-score [2]: -0.374
- z-score [3]: -1.64 (inactive)
- z-score [4]: -1.18 (inactive)
- z-score [5]: -1.16 (inactive)
